Source: PubChem BioAssay
The source made the active and inactive calls.

Tests used:
Albumin (Bos taurus) = Albumin (Bos taurus) (UniProt P02769); assay: compounds binding labelled BSA control protein – biochemical, small-molecule microarray, Alexa647 label, 635/667 nm fluorescence, artefact control for SMM control protein annotation, profiling panel (AID 1118); settings: BSA-A647 binding, fluorescence 635 nm, higher = more signal;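 also: score merges 667 nm emission intensity and signal-to-noise per printed compound spot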
Albumin (Bos taurus), sequence (P02769 whole entry, looked up): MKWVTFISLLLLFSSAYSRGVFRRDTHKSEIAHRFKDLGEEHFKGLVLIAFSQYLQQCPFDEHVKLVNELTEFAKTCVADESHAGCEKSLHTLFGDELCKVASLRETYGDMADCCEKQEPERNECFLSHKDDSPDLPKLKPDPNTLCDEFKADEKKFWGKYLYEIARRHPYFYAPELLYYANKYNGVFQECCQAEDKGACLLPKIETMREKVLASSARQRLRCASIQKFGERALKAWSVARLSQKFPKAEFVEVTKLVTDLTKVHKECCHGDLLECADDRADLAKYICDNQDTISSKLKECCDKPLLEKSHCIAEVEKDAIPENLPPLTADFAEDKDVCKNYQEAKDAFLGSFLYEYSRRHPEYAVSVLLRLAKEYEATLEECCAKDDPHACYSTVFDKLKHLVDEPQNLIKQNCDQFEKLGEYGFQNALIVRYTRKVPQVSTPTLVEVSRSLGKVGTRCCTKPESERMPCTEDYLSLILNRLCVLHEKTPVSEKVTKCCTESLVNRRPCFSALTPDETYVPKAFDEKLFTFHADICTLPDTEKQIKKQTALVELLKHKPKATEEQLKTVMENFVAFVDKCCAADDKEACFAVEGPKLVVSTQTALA

[1] = probe aXIP binding to arrayed compounds – biochemical, NeuroSMM set, 635/667 nm fluorescence, primary screen (AID 1119); settings: small-molecule microarray, higher = more signal, called active from +8 up or from −8 down;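 also: probe is the protein aXip251-270 applied at 1 µg/mL to compound-printed slides; binding of probe to printed compounds measured as 667 nm fluorescence plus signal to noise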
[2] = probe aNOTCH3 binding on compound microarray – biochemical, small-molecule microarray, 635/667 nm fluorescence, primary screen (AID 1120); settings: higher = more signal;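 also: probe is a biotin-tagged antibody raised against NOTCH3 rather than NOTCH3 protein; score merges spot fluorescence near 667 nm with spot signal to noise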
[3] = probe aNOTCH2 binding on compound microarray – biochemical, small-molecule microarray, 635/667 nm fluorescence, primary screen (AID 1121); settings: higher = more signal;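 also: score merges feature fluorescence read at 667 nm with its signal to noise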
[4] = biological target: Carbonic anhydrase 2 (Homo sapiens) (UniProt P00918); assay: compounds binding carbonic anhydrase 2 – biochemical, small-molecule microarray, Alexa647-labelled CAII, profiling panel (AID 1122); settings: CAII-A647 binding fluorescence, higher = more signal
[5] = COS7 lysate on small-molecule microarray, probe aHis, 635 nm (AID 1123); settings: COS7 cell lysate, fluorescence, higher = more signal;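 also: z-score combines 667nm fluorescence intensity with signal-to-noise per printed compound spot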
[6] = probe aLAP1 signal on lysate-treated microarray – cell lysate, small-molecule microarray, COS7 lysate, primary screen (AID 1124); settings: probe aLAP1, fluorescence, higher = more signal;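 also: lysate comes from COS7 cells expressing LAP1 and is applied at 0.3 µg/mL; score merges spot fluorescence near 667 nm with signal-to-noise over triplicate slides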
Sam68 (KHDRBS1) = assay: compounds binding KHDRBS1 protein – biochemical, small-molecule microarray, 635 nm fluorescence, primary screen (AID 1125); settings: higher = more signal;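 also: score merges 667 nm channel intensity with signal to noise over triplicate slides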
[7] = tested on: Chordin-like protein 2 (CHRDL2); assay: compounds binding chordin-like 2 – biochemical, small-molecule microarray, 635 nm fluorescence, primary screen (AID 1126); settings: fluorescence 635 nm, higher = more signal;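 also: printed compound slides probed with Chrdl2 protein at 4 µg/mL for 1 h at 4 C; score merges 667 nm emission intensity with signal to noise over three replicate slides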
[8] = biological target: Concanavalin-A (Canavalia ensiformis) (UniProt P02866); assay: compounds binding concanavalin A lectin – biochemical, small-molecule microarray, Alexa647 label, 635 nm, artefact control for SMM control protein annotation, primary screen (AID 1127); settings: ConA-A647 binding fluorescence, higher = more signal;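 also: z combines 667 nm emission intensity with signal-to-noise across three replicate slides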
Concanavalin-A (Canavalia ensiformis), sequence (P02866 whole entry, looked up): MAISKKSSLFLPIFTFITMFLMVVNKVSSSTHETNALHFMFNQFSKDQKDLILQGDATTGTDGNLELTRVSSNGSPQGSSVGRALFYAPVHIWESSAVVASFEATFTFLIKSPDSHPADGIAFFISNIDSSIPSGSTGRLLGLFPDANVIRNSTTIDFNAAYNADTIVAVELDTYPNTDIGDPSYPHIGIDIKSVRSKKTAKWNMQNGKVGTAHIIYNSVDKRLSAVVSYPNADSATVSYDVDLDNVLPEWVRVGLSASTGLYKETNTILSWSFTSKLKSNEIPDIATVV

[9] = compounds binding Alexa647 anti-His antibody – biochemical, small-molecule microarray, 635 nm fluorescence, artefact control for SMM control protein annotation, primary screen (AID 1128); settings: higher = more signal;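 also: score merges feature fluorescence with signal-to-noise for each printed compound spot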
[10] = tested on: Human papillomavirus type 1a E7 protein (residues 1-88); assay: HPV1a E7 small-molecule binders, primary screen, biochemical, small-molecule microarray, residues 1-88, 635 nm (AID 1129); settings: small-molecule microarray binding, fluorescence 635 nm; higher = more signal
[11] = biological target: Focal adhesion kinase 1 (Homo sapiens) (UniProt Q05397); assay: PTK2 protein binding on printed compound slides – biochemical, small-molecule microarray, 635/667 nm fluorescence, BSA, DTT, primary screen (AID 1130); settings: 635 nm fluorescence, higher = more signal;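 also: composite of spot emission at 667 nm and signal to noise over triplicate slides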
Focal adhesion kinase 1 (Homo sapiens), sequence (Q05397 whole entry, looked up): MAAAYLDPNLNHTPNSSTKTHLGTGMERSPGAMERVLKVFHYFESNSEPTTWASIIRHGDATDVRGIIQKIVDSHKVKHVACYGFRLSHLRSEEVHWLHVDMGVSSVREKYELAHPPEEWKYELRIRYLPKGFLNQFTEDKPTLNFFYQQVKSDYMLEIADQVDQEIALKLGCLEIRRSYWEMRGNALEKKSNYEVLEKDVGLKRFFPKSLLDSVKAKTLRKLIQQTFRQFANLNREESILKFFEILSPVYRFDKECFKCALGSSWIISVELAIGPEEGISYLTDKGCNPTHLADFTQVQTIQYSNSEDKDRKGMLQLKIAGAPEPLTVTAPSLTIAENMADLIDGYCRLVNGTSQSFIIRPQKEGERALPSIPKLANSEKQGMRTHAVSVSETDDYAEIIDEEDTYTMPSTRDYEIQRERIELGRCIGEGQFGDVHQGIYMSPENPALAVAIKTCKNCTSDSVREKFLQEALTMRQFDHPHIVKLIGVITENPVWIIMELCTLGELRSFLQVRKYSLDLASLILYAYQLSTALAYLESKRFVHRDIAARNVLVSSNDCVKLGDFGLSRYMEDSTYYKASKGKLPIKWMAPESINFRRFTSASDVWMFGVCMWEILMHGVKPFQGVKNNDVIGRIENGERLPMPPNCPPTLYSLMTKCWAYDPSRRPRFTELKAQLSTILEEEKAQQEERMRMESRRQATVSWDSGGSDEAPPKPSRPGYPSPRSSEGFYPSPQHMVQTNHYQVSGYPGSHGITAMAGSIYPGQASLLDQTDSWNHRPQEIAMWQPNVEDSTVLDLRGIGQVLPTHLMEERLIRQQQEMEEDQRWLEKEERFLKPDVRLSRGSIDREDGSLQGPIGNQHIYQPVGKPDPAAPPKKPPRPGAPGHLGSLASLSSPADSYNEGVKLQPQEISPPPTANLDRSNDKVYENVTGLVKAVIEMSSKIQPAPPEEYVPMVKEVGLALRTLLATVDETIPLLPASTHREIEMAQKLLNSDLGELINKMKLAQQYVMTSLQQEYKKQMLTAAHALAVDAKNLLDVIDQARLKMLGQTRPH

[12] = tested on: Fibrinogen (Alexa647-labelled); assay: Alexa647-fibrinogen binding to printed small molecules – biochemical, small-molecule microarray, 635/667 nm fluorescence, artefact control for SMM control-protein annotation, profiling panel (AID 1131); settings: fibrinogen-A647 binding fluorescence, higher = more signal;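 also: z-score merges 667 nm fluorescence with per-spot signal-to-noise over triplicate slides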
[13] = biological target: Follistatin (Homo sapiens) (UniProt P19883); assay: FST protein binding to printed compounds – biochemical, small-molecule microarray, 635/667 nm fluorescence, primary screen (AID 1132); settings: 635 nm fluorescence, higher = more signal
Follistatin (Homo sapiens), sequence (P19883 whole entry, looked up): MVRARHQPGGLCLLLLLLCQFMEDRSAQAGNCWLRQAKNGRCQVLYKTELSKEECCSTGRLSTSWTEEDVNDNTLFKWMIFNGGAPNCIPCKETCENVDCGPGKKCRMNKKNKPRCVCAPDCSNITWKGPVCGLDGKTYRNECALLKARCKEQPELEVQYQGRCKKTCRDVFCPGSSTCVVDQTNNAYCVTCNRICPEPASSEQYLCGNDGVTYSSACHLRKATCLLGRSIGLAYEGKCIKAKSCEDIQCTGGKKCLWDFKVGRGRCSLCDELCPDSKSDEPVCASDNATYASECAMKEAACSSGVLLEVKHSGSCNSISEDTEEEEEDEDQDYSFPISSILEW

[14] = biological target: Fibroblast growth factor 2 (Homo sapiens) (UniProt P09038); assay: basic fibroblast growth factor binding to printed compounds – biochemical, small-molecule microarray, 635/667 nm fluorescence, primary screen (AID 1133); settings: FGF2, fluorescence 635/667, higher = more signal
Fibroblast growth factor 2 (Homo sapiens), sequence (P09038 whole entry, looked up): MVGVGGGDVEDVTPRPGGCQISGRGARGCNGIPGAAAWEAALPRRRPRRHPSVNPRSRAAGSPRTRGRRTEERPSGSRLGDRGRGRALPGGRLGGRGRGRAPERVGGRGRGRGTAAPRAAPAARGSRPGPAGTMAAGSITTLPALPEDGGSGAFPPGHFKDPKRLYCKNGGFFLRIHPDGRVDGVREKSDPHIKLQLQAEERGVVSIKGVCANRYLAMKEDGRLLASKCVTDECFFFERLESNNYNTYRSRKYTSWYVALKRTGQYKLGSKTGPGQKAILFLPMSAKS

[15] = JC-1 mitochondrial potential readout, lung cancer cells – cell-based, A549, JC-1 fluorescence, basal, 24 h, 100 nL, profiling panel (AID 1138); settings: higher = more signal;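 also: A549 lung adenocarcinoma cells under basal conditions with no added stimulus; test concentration not given here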
Lefty1 = Lefty1 protein binding to printed compounds – biochemical, small-molecule microarray, 635/667 nm fluorescence, primary screen (AID 1139); settings: fluorescence 635/667, higher = more signal
[16] = tested on: wheat germ agglutinin (Triticum aestivum), Alexa647-labelled; assay: Alexa647-WGA lectin binding to printed small molecules – biochemical, small-molecule microarray, 635/667 nm fluorescence, artefact control for SMM control-protein annotation, profiling panel (AID 1140); settings: WGA-A647 binding, 635 nm fluorescence, higher = more signal;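 also: score merges 667 nm feature emission with signal to noise over triplicate slides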
[17] = biological target: Luciferin 4-monooxygenase (Photinus pyralis) (UniProt P08659); assay: inhibition of purified Photinus pyralis luciferase – biochemical, luminescence, purified enzyme, 2006 set, primary screen (AID 1141); settings: purified firefly luciferase, SteadyGlo luminescence, 30 min; higher = more signal, called active from +8 up or from −8 down;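 also: cell-free assay with purified firefly luciferase at 100 ng per well in PBS; test concentration not given here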
Luciferin 4-monooxygenase (Photinus pyralis), sequence (P08659 whole entry, looked up): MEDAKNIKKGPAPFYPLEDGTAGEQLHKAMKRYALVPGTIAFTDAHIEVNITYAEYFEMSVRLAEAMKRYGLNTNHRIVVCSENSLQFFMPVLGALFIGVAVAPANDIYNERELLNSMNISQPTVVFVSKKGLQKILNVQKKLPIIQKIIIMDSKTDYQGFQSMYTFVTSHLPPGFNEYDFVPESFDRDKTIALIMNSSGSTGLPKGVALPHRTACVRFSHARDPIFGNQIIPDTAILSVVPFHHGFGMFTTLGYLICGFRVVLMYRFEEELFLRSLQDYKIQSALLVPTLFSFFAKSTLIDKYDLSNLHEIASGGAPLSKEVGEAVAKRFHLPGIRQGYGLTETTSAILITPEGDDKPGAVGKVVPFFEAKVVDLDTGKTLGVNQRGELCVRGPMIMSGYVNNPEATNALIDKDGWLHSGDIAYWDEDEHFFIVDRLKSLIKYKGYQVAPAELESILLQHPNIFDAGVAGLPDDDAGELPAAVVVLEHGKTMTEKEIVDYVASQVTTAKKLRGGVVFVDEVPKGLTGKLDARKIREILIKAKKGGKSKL

SMILES | composite z-score (Albumin (Bos taurus)) | composite Z-score [1] | composite z-score [2] | composite z-score [3] | composite z-score [4] | composite z-score [5] | composite z-score [6] | composite z-score (Sam68 (KHDRBS1)) | composite z-score [7] | composite z-score [8] | composite z-score [9] | composite z-score [10] | composite z-score [11] | composite z-score [12] | composite z-score [13] | composite z-score [14] | z-score [15] | composite z-score (Lefty1) | composite z-score [16] | z-score [17]
CCOC(=O)C[C@H]1[C@H](OC(=O)c2ccccc2-c2ccccc2)[C@@H](NC(=O)CC(C)C)c2cc(OCCCO)ccc2N1C(=O)Cc1ccc(OC)cc1 | 0.401 | 0.692 (inactive) | 0.0708 | -0.118 | -0.132 | 0.761 | -0.201 | 0.488 | 0.246 | 0.482 | -0.272 | 0.149 | -0.0432 | 0.522 | -0.247 | 0.268 | 1.15 | 0.108 | 0.288 | -0.0339 (inactive)
C#C[C@H](O[Si](C#Cc1ccc(Oc2ccccc2)cc1)(C(C)C)C(C)C)c1ccccc1 | 0.687 | 0.29 (inactive) | 0.0122 | -0.0057 | 0.695 | 0.45 | 0.484 | 0.99 | 0.662 | 0.971 | -0.179 | 0.679 | -0.6 | 0.385 | 0.101 | 0.137 | -1.83 | 0.104 | 0.0936 | 0.0848 (inactive)
O=C1N[C@@H](Cc2ccccc2)C(=O)N2[C@@H]1C[C@@H](C(=O)O)[C@H]2c1cccc(OCCO)c1 | 0.0429 | 0.108 (inactive) | -0.0362 | -0.124 | 0.733 | 0.514 | 0.256 | 1.22 | 0.992 | 0.311 | 3.3 | 1.03 | 0.27 | 0.56 | 1.38 | 1.43 | 0.849 | 1.49 | 0.552 | -1.91 (inactive)
COC(=O)[C@@]1(Cc2ccc(OC)cc2)[C@H]2c3cc(C(=O)N4CCCC4)n(CCN4CNCC4=O)c3C[C@H]2CN1C(=O)c1ccccc1 | 1.1 | 0.413 (inactive) | 1.49 | 0.967 | 0.57 | 1.79 | 0.104 | -0.764 | -0.316 | -0.234 | 3.25 | 1.16 | 1.06 | 0.326 | -1.02 | -0.48 | -0.0456 | -0.899 | 0.949 | -0.119 (inactive)
CO[C@H]1O[C@H](CO)[C@@H](OC(=O)Nc2ccc(C(F)(F)F)cc2)[C@H](OC(=O)Nc2ccc3c(c2)OCO3)[C@@H]1OC(=O)Nc1ccc2c(c1)OCO2 | 0.835 | -0.279 (inactive) | 0.149 | -0.164 | 0.238 | 1.83 | 0.579 | 1.33 | 0.0643 | 1.14 | 2.18 | 1.22 | 1.43 | 0.607 | 1.17 | 0.397 | -0.656 | 0.537 | 0.729 | -17.3 (active)
C[N+](C)(C)CCCC[C@@H]1NC(=O)[C@H]2C[C@@H](C(=O)NCCCCCCNC(=O)CS)[C@@H](c3cccc(OCCO)c3)N2C1=O | 0.492 | 3.4 (inactive) | -0.246 | -0.146 | 0.881 | 1.8 | 0.864 | -0.365 | -1.44 | -0.338 | 1.03 | -0.945 | 0.434 | -1.56 | 0.897 | 0.885 | -0.32 | -1.36 | 0.396 | -0.252 (inactive)
NCCCCCCNC(=O)[C@@H]1C[C@@H]2C(=O)NCC(=O)N2[C@@H]1c1ccc(O)cc1 | 0.741 | 0.706 (inactive) | -0.232 | -0.124 | 0.4 | 0.738 | 0.0946 | 1.28 | 1.17 | 1.17 | 1.2 | 1.14 | 0.183 | 0.971 | 1.46 | 1.62 | -0.614 | 1.63 | 0.846 | 1.14 (inactive)
COC(=O)[C@@]1(Cc2ccc(OC)cc2)[C@H]2c3cc(C(=O)N4CCCC4)n(Cc4ccc(C)c(F)c4F)c3C[C@H]2CN1C(=O)c1ccccc1 | 1.05 | -0.572 (inactive) | 0.538 | 0.223 | 0.744 | 3.22 | 0.345 | 1.3 | -0.596 | 1.15 | 1.39 | 1.27 | 1.32 | 0.97 | 0.884 | -0.294 | 1.41 | -0.161 | 1.32 | 1.44 (inactive)
COC(=O)[C@@]1(Cc2ccc(OC)cc2)[C@H]2c3cc(C(=O)N(C)C)n(CCc4ccccn4)c3C[C@H]2CN1C(=O)c1ccccc1 | 0.928 | -0.0712 (inactive) | 1.28 | 0.689 | 0.461 | 1.06 | 0.272 | 0.221 | -0.764 | -0.138 | 0.429 | 0.815 | 0.933 | -1.04 | 0.0679 | -0.162 | -0.267 | -0.919 | 0.698 | 1.49 (inactive)
COc1ccc(CCNC(=O)[C@@]2(C)c3ccccc3C(=O)N(C(C)C)[C@H]2c2ccc(CO)cc2)cc1 | 0.252 | 0.768 (inactive) | -0.0074 | -0.151 | 0.578 | 0.216 | 0.591 | -0.38 | 0.397 | 0.613 | 1.63 | 1.19 | -0.0743 | 0.0931 | 0.674 | 0.493 | 0.537 | 0.826 | 0.544 | -1.19 (inactive)
C=CCN1C(=O)[C@]2(O[C@H](CCn3cc([C@H](O)c4ccccc4)nn3)[C@@H]([Si](C)(C)c3ccc(OC)cc3)[C@@H]2C)c2ccccc21 | -0.0698 | 0.0503 (inactive) | -0.253 | -0.156 | -0.238 | -0.011 | 0.0809 | -0.776 | -0.278 | -0.847 | -0.435 | -0.723 | -0.458 | -1.07 | -0.696 | -0.403 | -0.156 | -0.581 | 0.417 | 0.184 (inactive)
